Reference: PubChem BioAssay
Inconclusive results are not listed. Calls of active or inactive are those of the source.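 The calls were made as follows, unless noted: active = GFP signal, as percent of the solvent control, above the screen mean plus 3 SD, about 149; inconclusive = no reading because the compound's own fluorescence upset strain identification; inactive = the rest.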

Assays:
[1] = rapamycin-like changes in RPL19A-GFP expression – cell-based, S. cerevisiae, multiplex flow cytometry, primary screen (AID 1862; in the data active = percent of DMSO control GFP below about 86%;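 also: lower values mimic rapamycin by blocking the RPL19A rise seen in DMSO cells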); details: S. cerevisiae RPL19A-GFP strain, flow cytometry fluorescence, 3 h; at 10 µM; stronger effect = lower value
[2] = TOR pathway GLN3 branch reporter MEP2-GFP changes – S. cerevisiae, multiplex flow cytometry, primary screen (AID 1867;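 active = GFP response, as percent of the DMSO control, above the screen-wide mean plus 3 SD, about 139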;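 also: median GFP channel fluorescence of barcode-gated MEP2-GFP cells measured by flow cytometry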); details: S. cerevisiae MEP2-GFP strain, 3 h, at 10 µM, stronger effect = higher value, 100% means same as DMSO wells
[3] = TOR pathway RTG branch CIT2 reporter changes – S. cerevisiae, GFP fusion, multiplex flow cytometry, primary screen (AID 1870;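 active = percent response above a set limit, the screen-wide mean plus 3 SD, cut at about 130% in these data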;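 also: barcoded CIT2-GFP strain pooled with four other GFP strains with rapamycin as positive control; median GFP fluorescence per well over plate mean of DMSO wells so 100% = DMSO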); details: S. cerevisiae CIT2-GFP expression, 3 h, at 10 µM, stronger effect = higher value
[4] = TOR pathway LAP4-GFP level changes – S. cerevisiae, multiplex flow cytometry, primary screen (AID 1873); details: S. cerevisiae LAP4-GFP expression, 3 h, at 10 µM, stronger effect = higher value
[5] = yeast AGP1-GFP level changes, GLN3 branch – cell-based, multiplex flow cytometry, S. cerevisiae, primary screen (AID 1887;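 active = GFP signal above the screen-wide mean plus 3 SD, that is over about 124.5% of the solvent control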;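 also: AGP1-GFP fusion strain of S. cerevisiae within a five-strain barcoded multiplex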); details: 3 h, at 10 µM, stronger effect = higher value
[6] = reduced mouse 2C T cell binding to pMHC/ICAM-1 vesicles – MLPCN validation set, flow cytometry, LFA-1/ICAM-1 modulator project, pilot screen (AID 2523;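 active = response below a set limit, under 55% cells CD8-positive and vesicle-bound, and CD8 cells' 90th-percentile brightness under 279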;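 as to vesicle binding response: mean PE anti-B7-1 fluorescence of CD8+ cells relative to row control; 100% = QL9-loaded vesicles with DMSO vehicle in the same plate row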); details: 2C mouse CD8+ T cells, at 7 µM, stronger effect = lower value; double positive events: measured here: CD8+/vesicle+ event percentage
[7] = biological target: Integrin beta-1 (Homo sapiens) + Integrin alpha-4 (Homo sapiens) (UniProt P13612+P05556); test: alpha4beta1 integrin LIBS antibody binding reduction – U937 cells, HUTS-21 mAb, flow cytometry, validation set, VLA-4 allosteric modulator project, pilot screen (AID 2674;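 active = inhibition above 50%, about 3 SD of the validation set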;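 also: antibody binding induced by the VLA-4 ligand LDV present at three times its Kd; 0% = LDV ligand with antibody and no compound and 100% = antibody without LDV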); details: HUTS-21 LIBS mAb binding, at 6.7 µM, stronger effect = higher value, binding induced by LDV ligand
Chain of Integrin beta-1 (Homo sapiens) + Integrin alpha-4 (Homo sapiens) (P05556 whole entry, looked up): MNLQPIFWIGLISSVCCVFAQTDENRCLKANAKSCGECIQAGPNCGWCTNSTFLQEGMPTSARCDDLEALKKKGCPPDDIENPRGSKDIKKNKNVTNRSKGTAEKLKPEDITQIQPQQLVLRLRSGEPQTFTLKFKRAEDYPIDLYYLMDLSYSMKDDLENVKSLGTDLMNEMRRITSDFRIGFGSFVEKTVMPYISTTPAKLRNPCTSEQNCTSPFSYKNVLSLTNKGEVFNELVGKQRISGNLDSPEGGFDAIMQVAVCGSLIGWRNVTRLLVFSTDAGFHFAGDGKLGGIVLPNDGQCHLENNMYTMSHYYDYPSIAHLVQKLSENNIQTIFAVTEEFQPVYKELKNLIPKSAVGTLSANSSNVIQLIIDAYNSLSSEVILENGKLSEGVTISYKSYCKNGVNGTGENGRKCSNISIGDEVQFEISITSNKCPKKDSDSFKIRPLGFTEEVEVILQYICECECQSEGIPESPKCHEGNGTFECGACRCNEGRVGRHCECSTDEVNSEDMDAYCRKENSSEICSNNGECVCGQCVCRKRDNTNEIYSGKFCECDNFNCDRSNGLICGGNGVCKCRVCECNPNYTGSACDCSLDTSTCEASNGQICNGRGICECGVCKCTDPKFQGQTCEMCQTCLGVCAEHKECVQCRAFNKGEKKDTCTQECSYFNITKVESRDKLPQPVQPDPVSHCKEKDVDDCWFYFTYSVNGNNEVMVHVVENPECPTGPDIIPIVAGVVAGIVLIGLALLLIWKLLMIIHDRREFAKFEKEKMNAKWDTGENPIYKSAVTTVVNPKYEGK
Chain of Integrin beta-1 (Homo sapiens) + Integrin alpha-4 (Homo sapiens) (P13612 whole entry, looked up): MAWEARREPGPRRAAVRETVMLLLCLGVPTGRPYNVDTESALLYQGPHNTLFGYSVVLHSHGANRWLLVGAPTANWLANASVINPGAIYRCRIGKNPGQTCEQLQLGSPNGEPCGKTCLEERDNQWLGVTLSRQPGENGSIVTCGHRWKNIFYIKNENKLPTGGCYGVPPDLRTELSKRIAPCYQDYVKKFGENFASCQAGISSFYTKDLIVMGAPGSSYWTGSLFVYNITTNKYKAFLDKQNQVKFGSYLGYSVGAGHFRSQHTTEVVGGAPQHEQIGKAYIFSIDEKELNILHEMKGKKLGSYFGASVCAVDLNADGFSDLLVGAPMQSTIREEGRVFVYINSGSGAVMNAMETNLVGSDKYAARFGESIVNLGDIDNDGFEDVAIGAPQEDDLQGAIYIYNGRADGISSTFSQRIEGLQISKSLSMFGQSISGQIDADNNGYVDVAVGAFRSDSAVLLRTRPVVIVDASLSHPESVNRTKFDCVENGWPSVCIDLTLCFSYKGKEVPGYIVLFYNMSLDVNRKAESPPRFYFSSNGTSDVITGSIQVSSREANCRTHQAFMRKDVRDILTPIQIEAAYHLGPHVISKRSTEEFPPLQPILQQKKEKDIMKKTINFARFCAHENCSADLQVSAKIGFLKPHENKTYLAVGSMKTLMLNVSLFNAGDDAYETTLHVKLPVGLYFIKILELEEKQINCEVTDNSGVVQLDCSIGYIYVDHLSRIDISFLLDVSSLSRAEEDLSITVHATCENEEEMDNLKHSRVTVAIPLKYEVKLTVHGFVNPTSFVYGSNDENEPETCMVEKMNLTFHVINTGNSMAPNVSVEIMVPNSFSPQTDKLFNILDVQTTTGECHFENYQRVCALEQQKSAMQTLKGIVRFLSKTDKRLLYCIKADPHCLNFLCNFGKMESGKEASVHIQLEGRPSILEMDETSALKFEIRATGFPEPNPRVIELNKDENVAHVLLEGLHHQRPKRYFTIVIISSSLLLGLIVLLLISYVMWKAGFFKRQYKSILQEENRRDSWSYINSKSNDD

[8] = calorie-restriction mimetic ROS inhibitors, yeast – validation compound set, pilot screen (AID 2706;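 active = superoxide response below 65% of plate, a cut near 3 SD across the whole screen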;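 also: yeast exposed to compound for one week at 30 degrees C before staining; 100% = mean of all compound wells on the same plate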); details: S. cerevisiae aging, superoxide DHE fluorescence; at 10 µM; stronger effect = lower value
[9] = biological target: Beta-adrenergic receptor kinase 1 (Homo sapiens) (UniProt P25098); test: GRK2 binders displacing RNA aptamer, biochemical, validation, human GRK2, bead flow cytometry (AID 488806;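 active = aptamer binding inhibition above 30%, about 3 SD of noise from non-fluorescent compounds; inactive = inhibition at or below 30%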); details: bead-bound GRK2, FAM-aptamer displacement, at 10 µM, stronger effect = higher value
Chain of Beta-adrenergic receptor kinase 1 (Homo sapiens) (P25098 whole entry, looked up): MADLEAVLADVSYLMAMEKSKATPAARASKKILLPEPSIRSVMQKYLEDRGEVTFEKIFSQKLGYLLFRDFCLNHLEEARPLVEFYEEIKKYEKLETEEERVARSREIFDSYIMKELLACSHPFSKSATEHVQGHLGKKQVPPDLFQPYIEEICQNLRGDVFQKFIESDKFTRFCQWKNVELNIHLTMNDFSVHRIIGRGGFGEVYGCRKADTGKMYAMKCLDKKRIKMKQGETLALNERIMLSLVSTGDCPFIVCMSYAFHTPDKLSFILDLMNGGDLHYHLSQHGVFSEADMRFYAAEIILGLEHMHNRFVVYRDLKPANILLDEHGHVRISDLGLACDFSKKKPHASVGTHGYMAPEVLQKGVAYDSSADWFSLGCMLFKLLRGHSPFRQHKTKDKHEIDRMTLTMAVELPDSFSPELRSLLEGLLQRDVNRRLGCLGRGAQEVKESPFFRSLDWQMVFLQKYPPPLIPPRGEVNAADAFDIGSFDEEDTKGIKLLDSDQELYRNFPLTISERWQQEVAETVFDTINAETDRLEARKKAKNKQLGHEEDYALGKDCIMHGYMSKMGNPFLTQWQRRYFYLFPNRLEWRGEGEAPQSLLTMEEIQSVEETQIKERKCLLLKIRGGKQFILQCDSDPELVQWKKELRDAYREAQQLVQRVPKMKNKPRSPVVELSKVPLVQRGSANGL

[10] = biological target: Beta-2 adrenergic receptor (Homo sapiens) (UniProt P07550); test: agonist-induced loss of surface beta2AR – cell-based, FAP fluorogen, flow cytometry, validation set, pilot screen (AID 504459;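 active = percent response above 42, roughly 3 SD of non-fluorescent test compounds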;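 also: agonist-driven loss of surface beta2AR via internalization measured by FAP dye flow cytometry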); details: Am2.2-beta2AR cells, at 10 µM, stronger effect = higher value
Chain of Beta-2 adrenergic receptor (Homo sapiens) (P07550 whole entry, looked up): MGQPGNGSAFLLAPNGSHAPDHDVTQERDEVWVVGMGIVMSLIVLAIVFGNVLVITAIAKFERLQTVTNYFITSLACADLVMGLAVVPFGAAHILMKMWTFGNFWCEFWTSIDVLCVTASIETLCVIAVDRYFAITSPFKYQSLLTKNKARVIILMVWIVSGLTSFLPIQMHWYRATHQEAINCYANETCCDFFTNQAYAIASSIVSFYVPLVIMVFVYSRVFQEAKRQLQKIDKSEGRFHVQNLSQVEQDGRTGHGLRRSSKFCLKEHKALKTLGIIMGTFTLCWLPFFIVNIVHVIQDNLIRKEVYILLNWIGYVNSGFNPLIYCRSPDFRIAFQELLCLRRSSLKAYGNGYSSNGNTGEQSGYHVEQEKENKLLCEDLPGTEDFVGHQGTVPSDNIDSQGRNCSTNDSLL

[11] = biological target: AP-2 complex subunit beta (Homo sapiens) (UniProt P63010); test: beta-arrestin/AP2 interaction blockers – biochemical, validation set, GST-AP2 beads, flow cytometry, pilot screen (AID 504541;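 active = inhibition above 54%, about 3 SD of non-fluorescent compounds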;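 also: AP2 carries R879A mutation and is captured from E. coli lysate; bead-bound FITC arrestin peptide fluorescence measuring arrestin peptide binding to AP2; 0% = DMSO wells and 100% = excess unlabeled arrestin peptide control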); details: FITC arrestin peptide, at 10 µM, stronger effect = higher value, AP2 beta2 appendage fragment, R879A mutant
Chain of AP-2 complex subunit beta (Homo sapiens) (P63010 whole entry, looked up, the tested form may be a part, one chain of several): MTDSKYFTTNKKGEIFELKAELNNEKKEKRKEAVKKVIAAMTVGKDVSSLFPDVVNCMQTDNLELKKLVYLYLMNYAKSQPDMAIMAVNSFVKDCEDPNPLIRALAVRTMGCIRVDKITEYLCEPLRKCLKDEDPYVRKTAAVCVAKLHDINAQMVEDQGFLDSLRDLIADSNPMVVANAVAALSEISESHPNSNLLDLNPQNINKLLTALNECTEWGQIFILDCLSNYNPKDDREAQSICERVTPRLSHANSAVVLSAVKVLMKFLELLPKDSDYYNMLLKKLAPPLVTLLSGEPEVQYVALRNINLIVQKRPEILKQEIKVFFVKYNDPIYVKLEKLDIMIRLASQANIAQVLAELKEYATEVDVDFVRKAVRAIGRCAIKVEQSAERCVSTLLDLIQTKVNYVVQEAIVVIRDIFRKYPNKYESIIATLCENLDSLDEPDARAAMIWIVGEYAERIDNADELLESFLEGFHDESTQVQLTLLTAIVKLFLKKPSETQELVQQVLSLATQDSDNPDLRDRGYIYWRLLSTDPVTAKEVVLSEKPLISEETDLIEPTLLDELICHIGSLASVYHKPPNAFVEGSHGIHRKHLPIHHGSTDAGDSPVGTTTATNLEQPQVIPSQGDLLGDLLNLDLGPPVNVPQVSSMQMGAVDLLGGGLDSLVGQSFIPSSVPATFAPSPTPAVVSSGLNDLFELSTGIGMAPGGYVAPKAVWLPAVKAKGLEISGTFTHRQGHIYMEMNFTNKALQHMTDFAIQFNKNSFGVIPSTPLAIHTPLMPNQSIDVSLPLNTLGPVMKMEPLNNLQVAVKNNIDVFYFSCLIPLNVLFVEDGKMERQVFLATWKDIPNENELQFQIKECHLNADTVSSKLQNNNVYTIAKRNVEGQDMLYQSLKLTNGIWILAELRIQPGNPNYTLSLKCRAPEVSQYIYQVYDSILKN

[12] = cytosolic pH regulators acting via V-ATPase – S. cerevisiae, pHLuorin, HTS validation (AID 504600; in the data active = response above about 15%;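 also: plate controls were DMSO for no effect and reference compound for full effect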); details: V-ATPase proton transport, at 10 µM, stronger effect = higher value
[13] = tested on: anti-desmoglein-3 scFv antibody binding to human DSG3; test: blockers of pathogenic pemphigus antibody–desmoglein-3 binding – biochemical, validation compound set, bead-based, flow cytometry, pilot screen (AID 588368;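 active = binding below the plate cutoff, the plate median minus 3 SD, with a reading above zero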;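 also: signal is the median channel fluorescence of bead-bound GFP antibody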); details: Protein G beads, DSG3-Fc, scFv-GFP binding, at 10 µM, stronger effect = lower value
[14] = Nile Red efflux blockade in pump-expressing yeast – validation compound set, multiplex, phenotypic, pilot screen (AID 588506;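 active = efflux inhibition above 0.42, the validation set average plus 4 SD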;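 also: Nile Red retained in cells so higher fluorescence means more efflux inhibition; 0 = negative control wells and 1 = enniatin B 25 µM full block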); details: S. cerevisiae pump-expressing triplex, Nile Red efflux flow cytometry; at 10 µM; stronger effect = higher value; the pumps come from Candida albicans
[15] = biological target: ATP-binding cassette sub-family B member 6 (Homo sapiens) (UniProt Q9NP58); test: blockers of ABCB6-driven porphyrin uptake – K562-ABCB6 cells, flow cytometry, validation set, pilot screen (AID 588550;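 active = inhibition above the screen-wide mean plus 3 SD, about 51%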;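 also: 0% = DMSO wells and 100% = benzethonium chloride 70 µM positive control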); details: K562-ABCB6 porphyrin accumulation, 1 h, at 10 µM, stronger effect = higher value
Chain of ATP-binding cassette sub-family B member 6 (Homo sapiens) (Q9NP58 whole entry, looked up): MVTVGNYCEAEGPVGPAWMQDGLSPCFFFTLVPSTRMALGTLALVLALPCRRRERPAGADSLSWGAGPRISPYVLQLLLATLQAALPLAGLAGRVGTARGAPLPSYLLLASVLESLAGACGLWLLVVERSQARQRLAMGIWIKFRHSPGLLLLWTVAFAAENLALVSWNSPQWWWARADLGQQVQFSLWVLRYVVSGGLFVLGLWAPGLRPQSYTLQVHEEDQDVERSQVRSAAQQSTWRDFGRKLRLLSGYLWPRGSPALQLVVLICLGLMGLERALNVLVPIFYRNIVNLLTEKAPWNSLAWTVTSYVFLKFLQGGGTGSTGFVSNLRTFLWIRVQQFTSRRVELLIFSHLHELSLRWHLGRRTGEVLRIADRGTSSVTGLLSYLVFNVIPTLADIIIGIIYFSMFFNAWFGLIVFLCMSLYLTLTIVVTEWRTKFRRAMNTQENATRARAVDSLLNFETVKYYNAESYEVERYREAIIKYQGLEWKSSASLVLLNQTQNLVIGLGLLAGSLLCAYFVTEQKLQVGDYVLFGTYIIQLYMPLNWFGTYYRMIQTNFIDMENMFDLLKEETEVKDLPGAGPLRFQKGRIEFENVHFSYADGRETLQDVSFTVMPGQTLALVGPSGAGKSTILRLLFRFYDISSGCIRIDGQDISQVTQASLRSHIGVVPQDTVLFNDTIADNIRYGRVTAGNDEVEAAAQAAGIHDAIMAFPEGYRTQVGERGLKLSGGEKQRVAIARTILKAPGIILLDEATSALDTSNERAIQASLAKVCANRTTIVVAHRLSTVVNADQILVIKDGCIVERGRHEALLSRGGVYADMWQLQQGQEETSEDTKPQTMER

[16] = AML differentiation inducers, ER-HoxA9 marrow cells – cell-based, GFP/MAC1 double positive, flow cytometry, validation set, primary screen (AID 588685;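 active = differentiation response of at least 50%, scaled between solvent and reference control, from cells with both markers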;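 also: compound exposure lasts four days before antibody staining and flow analysis; 0% = DMSO wells and 100% = 5 µM fulvestrant positive control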); details: stronger effect = higher value, normalized: vehicle 0, fulvestrant 100

Row | Structure (SMILES) | percent of DMSO control GFP [1] | GFP response vs DMSO [2] | percent response of DMSO control [3] | GFP response vs DMSO [4] | GFP response, % of DMSO [5] | double positive events [6] [%] | vesicle binding response [6] | inhibition [7] | superoxide response (% of plate) [8] | aptamer binding inhibition [9] | response [10] | inhibition [11] | response [12] | binding (% of control) [13] | efflux inhibition (fraction of control) [14] | inhibition [15] | differentiation response [16]
1 | O=C(Nc1ccc(Cl)cn1)Nc1ccccc1Cl | 103% (inactive) | 105% (inactive) | 107% (inactive) | 111% (inactive) | 102% (inactive) | 64.5 | 144% (inactive) | -3.77% (inactive) | 93.6% (inactive) | 2% (inactive) | -0.99% (inactive) | -8.05% (inactive) | 23.4% (active) | 105% (inactive) | -0.55 (inactive) | -4% (inactive) | -11.9% (inactive)
2 | COc1ccc(C2C3CCCCC3(O)CCN2C(=O)c2cccs2)cc1 (stereo not drawn) | 102% (inactive) | 105% (inactive) | 97% (inactive) | 107% (inactive) | 107% (inactive) | 61.4 | 376% (inactive) | -0.27% (inactive) | 102% (inactive) | 4% (inactive) | -26.4% (inactive) | -1.09% (inactive) | -1.21% (inactive) | 99% (inactive) | 0.12 (inactive) | -4% (inactive) | -1.05% (inactive)
3 | N/C(=N\OC(=O)CCCOc1ccc(Cl)cc1Cl)c1ccccn1 | 103% (inactive) | 110% (inactive) | 93.9% (inactive) | 107% (inactive) | 86.8% (inactive) | 59.3 | 11.6% (inactive) | 9.71% (inactive) | 106% (inactive) | 0% (inactive) | 2.49% (inactive) | -27.4% (inactive) | -2.42% (inactive) | 105% (inactive) | -0.12 (inactive) | 7% (inactive) | -5.68% (inactive)
4 | O=C(O)c1cc2cc(F)ccc2[nH]1 | 101% (inactive) | 101% (inactive) | 105% (inactive) | 98.6% (inactive) | 102% (inactive) | 64.7 | 894% (inactive) | -15% (inactive) | 113% (inactive) | 3% (inactive) | 0.15% (inactive) | 8.62% (inactive) | 1.32% (inactive) | 97.2% (inactive) | -0.14 (inactive) | 14% (inactive) | -1.71% (inactive)
5 | COc1ccc(CNC(=O)C2CCCN2C)cc1OC (stereo not drawn) | 98.8% (inactive) | 99.7% (inactive) | 101% (inactive) | 92.6% (inactive) | 96.7% (inactive) | 62 | 141% (inactive) | 1.59% (inactive) | 87.7% (inactive) | -2% (inactive) | 7.42% (inactive) | -3.62% (inactive) | -0.65% (inactive) | 104% (inactive) | -0.29 (inactive) | -5% (inactive) | -7.5% (inactive)
6 | COc1ccc(C(C)=O)c2c1OCCO2 | 100% (inactive) | 94.1% (inactive) | 91.9% (inactive) | 88.7% (inactive) | 97.2% (inactive) | 65.9 | 891% (inactive) | -2.53% (inactive) | 97.6% (inactive) | 1% (inactive) | 3.38% (inactive) | 14.1% (inactive) | 0.17% (inactive) | 99.5% (inactive) | -0.07 (inactive) | 11% (inactive) | -1.71% (inactive)
7 | COC(=O)C1[C@H]2C(=O)N(Cc3cccs3)C[C@]23C=C[C@H]1O3 (stereo partly drawn) | 105% (inactive) | 90.9% (inactive) | 105% (inactive) | 80.2% (inactive) | 99.5% (inactive) | 58.4 | 194% (inactive) | 28.6% (inactive) | 98.1% (inactive) | 2% (inactive) | -4.45% (inactive) | -9.57% (inactive) | 2.19% (inactive) | 95% (inactive) | 0.3 (inactive) | 6% (inactive) | 14.9% (inactive)
8 | Cc1ccnc2c1NC(=O)c1cccnc1N2C1CC1 | 102% (inactive) | 98.3% (inactive) | 115% (inactive) | 98% (inactive) | 99.4% (inactive) | 66.5 | 295% (inactive) | 2.66% (inactive) | 108% (inactive) | 4% (inactive) | -1.22% (inactive) | -5.17% (inactive) | 0.42% (inactive) | 99.2% (inactive) | -0.17 (inactive) | 2% (inactive) | 2.2% (inactive)
9 | Cc1nc(NCc2ccco2)c(C#N)c2c1COC(C)(C)C2 | 102% (inactive) | 98.7% (inactive) | 96.5% (inactive) | 102% (inactive) | 92.4% (inactive) | 57.7 | 99.2% (inactive) | -9.13% (inactive) | 123% (inactive) | 4% (inactive) | 7.11% (inactive) | -2% (inactive) | 12% (inactive) | 98.8% (inactive) | -0.31 (inactive) | 15% (inactive) | -1.65% (inactive)
10 | O=C(/C=C/c1ccccc1)NC(=O)c1ccccc1O | 106% (inactive) | 104% (inactive) | 104% (inactive) | 121% (inactive) | 94.2% (inactive) | 59.9 | 128% (inactive) | 4.27% (inactive) | 111% (inactive) | -4% (inactive) | 5.9% (inactive) | 15.2% (inactive) | -7.97% (inactive) | 102% (inactive) | 0.07 (inactive) | 0% (inactive) | -10.4% (inactive)
11 | CCOC(=O)C(NC(C)=O)C(O)c1ccc([N+](=O)[O-])cc1 (stereo not drawn) | 99.5% (inactive) | 105% (inactive) | 85.3% (inactive) | 124% (inactive) | 99.2% (inactive) | 57.3 | 211% (inactive) | -3.16% (inactive) | 103% (inactive) | 0% (inactive) | 4.84% (inactive) | -1.65% (inactive) | -1.89% (inactive) | 99.7% (inactive) | -0.21 (inactive) | 6% (inactive) | 32.8% (inactive)
12 | Cc1cccc2c(C(=O)O)cc(-c3cccnc3)nc12 | 104% (inactive) | 105% (inactive) | 95.4% (inactive) | 98% (inactive) | 101% (inactive) | 63.5 | 140% (inactive) | 3.7% (inactive) | 102% (inactive) | 0% (inactive) | -8.08% (inactive) | -0.94% (inactive) | 2.28% (inactive) | 95% (inactive) | -0.01 (inactive) | -3% (inactive) | 7.09% (inactive)
13 | COc1cccc(OCC(O)CO)c1 (stereo not drawn) | 97.6% (inactive) | 91.9% (inactive) | 107% (inactive) | 78.6% (inactive) | 91.6% (inactive) | 58.2 | 160% (inactive) | 0.94% (inactive) | 94.9% (inactive) | 4% (inactive) | 3.25% (inactive) | 11.4% (inactive) | -1.06% (inactive) | 99.9% (inactive) | -0.1 (inactive) | 1% (inactive) | -4% (inactive)
14 | O=C1c2ccccc2C(=O)N1/N=C/c1ccc(Oc2ccc([N+](=O)[O-])cn2)cc1 | 103% (inactive) | 107% (inactive) | 115% (inactive) | 92% (inactive) | 107% (inactive) | 56.2 | 38.7% (inactive) | 12% (inactive) | 106% (inactive) | 0% (inactive) | -4.65% (inactive) | 2.91% (inactive) | -3.15% (inactive) | 92.5% (inactive) | -0.01 (inactive) | -7% (inactive) | -7.57% (inactive)
15 | CC1(C)C(=O)OC(/C=C\c2ccccc2)C(C)(C)C1=O (stereo not drawn) | 98.4% (inactive) | 101% (inactive) | 95.7% (inactive) | 112% (inactive) | 107% (inactive) | 64.8 | 160% (inactive) | 1.44% (inactive) | 80.2% (inactive) | 6% (inactive) | -19.9% (inactive) | 6.83% (inactive) | -6.88% (inactive) | 97.3% (inactive) | -0.09 (inactive) | 3% (inactive) | 4.86% (inactive)
16 | CC1(C)CC(C(CC(=O)O)c2ccccc2)CCO1 (stereo not drawn) | 97.6% (inactive) | 103% (inactive) | 99.6% (inactive) | 109% (inactive) | 102% (inactive) | 58.1 | 155% (inactive) | -1.79% (inactive) | 99.7% (inactive) | 0% (inactive) | -5.23% (inactive) | 48.1% (inactive) | -5.35% (inactive) | 95.7% (inactive) | 0.05 (inactive) | 2% (inactive) | 37.6% (inactive)
17 | CCc1ccc(CN(C)Cc2nc(Cc3ccccc3)no2)nc1 | 105% (inactive) | 99.6% (inactive) | 103% (inactive) | 112% (inactive) | 112% (inactive) | 59.8 | 160% (inactive) | 0.59% (inactive) | 101% (inactive) | 4% (inactive) | -25% (inactive) | 1.57% (inactive) | -11.6% (inactive) | 97.3% (inactive) | -0.04 (inactive) | -5% (inactive) | 14.7% (inactive)
18 | Cc1ccccc1NC(=O)NCCc1c[nH]c2ccccc12 | 101% (inactive) | 107% (inactive) | 101% (inactive) | 89.4% (inactive) | 98.8% (inactive) | 60.8 | 12.4% (inactive) | 9.71% (inactive) | 96.6% (inactive) | 2% (inactive) | 9.05% (inactive) | 7.09% (inactive) | -3.03% (inactive) | 101% (inactive) | 0.07 (inactive) | 10% (inactive) | -1.88% (inactive)
19 | O=C(O)C(O)c1ccccc1 (stereo not drawn) | 101% (inactive) | 95.6% (inactive) | 105% (inactive) | 99.1% (inactive) | 102% (inactive) | 53.8 | 90.5% (inactive) | -6.45% (inactive) | 96.6% (inactive) | 5% (inactive) | 3.86% (inactive) | -5.56% (inactive) | 1.56% (inactive) | 104% (inactive) | -0.12 (inactive) | 12% (inactive) | -3.11% (inactive)
